Unmarked numbers belong to inactive results. Inconclusive results are not listed. Active and inactive are the calls of the source. Unless noted, calls follow the shape of the dose curve; as a rule, active = well fitted curve in the direction sought with a large enough effect in the repeat runs; inconclusive = weak or mixed curves; inactive = no such curve, though single readings can be large; an effect the other way counts as inactive or inconclusive.

Test [1] is described as follows: qHTS RealTime-Glo MT Cell Viability Assay in HEK293 cells - 0 hour (AID 1224880). Also: top concentration of the series differs between compounds; nearly all actives have a fitted effect of over 45% in size. The procedure, abridged:
(§1)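 600 cells/well were plated with the nonlytic NanoLuc/prosubstrate reagent, pre-incubated 5 h, then given 23 nL of compound in DMSO. Incubation at 37 C for 40 h, with luminescence from viable-cell-reduced substrate read repeatedly from 0 h.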

A short description of test [2]: A CellTox Green Cytotoxicity Assay to monitor cytotoxicity in HEK293 cells - 32 hour (AID 1224881). Also: nearly all actives have a fitted effect of over 40% in size. The procedure, abridged:
(§2)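 HEK293 cells, 600/well, were preincubated 5 hours and then exposed to compounds at 37 C for up to 40 hours. A cell-impermeant cyanine dye staining dead-cell DNA was read by fluorescence at 0, 8, 16, 24, 32 and 40 h time points.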

Test [3] can be described thus: A CellTox Green Cytotoxicity Assay to monitor cytotoxicity in HepG2 cells - 0 hour (AID 1224882). Also: nearly all actives have a fitted effect of over 35% in size. The procedure, abridged: (§3)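 HepG2 cells, 600/well, preincubated 5 h with CellTox Green dye, then exposed to Tox21 compounds in DMSO at 37 C for up to 40 h. Dead-cell DNA fluorescence read at the indicated time point.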
Test [4] in a line: A CellTox Green Cytotoxicity Assay to monitor cytotoxicity in HEK293 cells - 8 hour (AID 1224884). Also: nearly all actives have a fitted effect of over 35% in size. The procedure, abridged:
as §2

A short description of test [5]: qHTS RealTime-Glo MT Cell Viability Assay in HepG2 cells - 16 hour (AID 1224885). Also: nearly all actives have a fitted effect of over 50% in size. The procedure, abridged: (§4)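 Compound treatment began 5 h after plating HepG2 cells (600/well) with NanoLuc luciferase and prosubstrate. Plates stayed at 37 C for 40 h; luminescence was captured at six time points, 0 h through 40 h.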
For orientation: In qHTS, concentration-response curves come from the screen itself.

A short description of test [6]: qHTS RealTime-Glo MT Cell Viability Assay in HEK293 cells - 8 hour (AID 1224887). Also: top concentration of the series differs between compounds; nearly all actives have a fitted effect of over 50% in size. The procedure, abridged: as §1
Test [7] can be described thus: A CellTox Green Cytotoxicity Assay to monitor cytotoxicity in HEK293 cells - 16 hour (AID 1224888). Also: nearly all actives have a fitted effect of over 35% in size. The procedure, abridged:
as §2

Test [8] in a line: qHTS RealTime-Glo MT Cell Viability Assay in HepG2 cells - 0 hour (AID 1224889). Also: nearly all actives have a fitted effect of over 50% in size. The procedure, abridged: as §4
Test [9] is described as follows: A CellTox Green Cytotoxicity Assay to monitor cytotoxicity in HepG2 cells - 8 hour (AID 1224890). Also: nearly all actives have a fitted effect of over 45% in size. The procedure, abridged:
as §3

Test [10] is described as follows: qHTS assay to identify small molecule antagonists of the estrogen receptor alpha (ER-alpha) signaling pathway using the BG1 cell line in the presence of 0.1 nM 17-beta-estradiol - cell viability counter screen (AID 1259241). Also: nearly all actives have a fitted effect of over 40% in size. The procedure, abridged:
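Estradiol-stimulated (0.1 nM) VM7Luc4E2 cells exposed to compounds 22 hr; viability measured by fluorescence of cleaved CellTiter-Fluor substrate after 30 min.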

Test [11] can be described thus: qHTS assay to identify small molecule antagonists of the androgen receptor (AR) signaling pathway using the MDA cell line in the presence of 0.5 nM R1881 - cell viability counter screen (AID 1259242). Also: nearly all actives have a fitted effect of over 45% in size. The procedure, abridged:
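MDA-kb2 cells (MMTV-luciferase, AR/GR responsive) were treated with compounds plus 0.5 nM R1881 (final) for 16 hr at 37C, 0% CO2. Viability was then read in the same wells as live-cell protease fluorescence (CellTiter-Fluor, 30 min).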

Test [12] can be described thus: qHTS assay to identify small molecule phospholipidosis (PLD) inducers (AID 1259344; active = well fitted curve in the direction sought with a large enough effect; an effect the other way counts as inactive or inconclusive). The procedure, abridged:
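Fluorescent phospholipid staining (LipidTOX Red) measured by automated microscopy in fixed HepG2 cells after 24 h treatment; nuclei counterstained with Hoechst 33342; amiodarone as reference inducer.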

A short description of test [13]: qHTS assay to identify small molecule HDAC inhibitors - cell viability counter screen (AID 1259365). Also: series mostly up to about 92 µM; nearly all actives have a fitted effect of over 50% in size. The procedure, abridged:
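After overnight seeding at 1,500 cells per well, wild-type HCT-116 cultures took up compounds in DMSO for 2hr at 37 C. Viable cell content came from luminescence with CellTiter-Glo.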

The nature of test [14]: A CellTox Green Cytotoxicity Assay to monitor cytotoxicity in HepG2 cells - 32 hour (AID 1224883). Also: nearly all actives have a fitted effect of over 50% in size. The procedure, abridged:
as §3

Test [15] can be described thus: qHTS RealTime-Glo MT Cell Viability Assay in HEK293 cells - 24 hour (AID 1224886). The procedure, abridged: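 Quantitative high-throughput screen of the Tox21 10K library in HEK293: cells and RealTime-Glo reagents plated together, compound added at 5 h, luminescence monitored through 40 h at 37 C.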
Test [16] in a line: qHTS assay to identify small molecule HDAC inhibitors (AID 1259364). Also: top concentration of the series differs between compounds; nearly all actives have a fitted effect of over 45% in size. The procedure, abridged:
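Wild-type HCT-116 cells, plated overnight at 37 C, exposed to compounds 2 hr at 37 C; luminogenic HDAC-Glo substrate then added 30 min at room temperature. Luminescence reports relative endogenous class I/II HDAC activity.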

Test [17] is described as follows: qHTS assay to identify small molecule agonists of the sonic hedgehog signaling (Shh) pathway - cell viability counter screen (AID 1259366). Also: nearly all actives have a fitted effect of over 50% in size. The procedure, abridged: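 Same-well cytotoxicity read. Gli1-Luc reporter 3T3 cells; compounds 24hr, 37C/5% CO2; CellTiter-Fluor fluorescence.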
The nature of test [18]: qHTS assay to identify small molecule antagonists of the sonic hedgehog signaling (Shh) pathway - cell viability counter screen (AID 1259367). Also: nearly all actives have a fitted effect of over 55% in size. The procedure, abridged:
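Using CellTiter-Fluor, viability of Gli1-Luc reporter 3T3 cells is read by fluorescence in the wells used for the Shh luciferase assay. Treatment lasts 23 hr with conditioned medium, then reagent 1 hr at 37C.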

In test [19] the target is Estrogen receptor (Homo sapiens) (UniProt P03372). The test is described as follows: qHTS assay to identify small molecule antagonists of the estrogen receptor alpha (ER-alpha) signaling pathway using the BG1 cell line in the presence of 0.1 nM 17-beta-estradiol (AID 1259244). Also: nearly all actives have a fitted effect of over 50% in size. The procedure, abridged: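 VM7Luc4E2 cells (endogenous full-length ER-alpha, 4×ERE-luciferase), kept 5 days in phenol red-free, charcoal-stripped FBS medium; 4,000 cells/well. Compounds added with 0.1 nM (final) 17beta-estradiol, 22 hr at 37C; luminescence read with ONE-Glo after 30 min.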

The target of test [20] is Androgen receptor (Homo sapiens) (UniProt P10275). Briefly: qHTS assay to identify small molecule antagonists of the androgen receptor (AR) signaling pathway using the MDA cell line in the presence of 0.5 nM R1881 (AID 1259243). Also: nearly all actives have a fitted effect of over 50% in size. Also: potency is read from the fitted curve at half-maximal effect. The procedure, abridged: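 MDA-kb2 cells (MMTV-luciferase, responsive to AR and GR) at 3,000/well, rested 5 h at 37C, 0% CO2, then given compounds plus 0.5 nM R1881 (final) for 16 hr. Luciferase read with ONE-Glo after 30 min at room temperature.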
% is scaled to controls: 0 for no effect and ±100 for the full control effect.

Estrogen receptor (Homo sapiens), sequence (P03372 whole entry, looked up): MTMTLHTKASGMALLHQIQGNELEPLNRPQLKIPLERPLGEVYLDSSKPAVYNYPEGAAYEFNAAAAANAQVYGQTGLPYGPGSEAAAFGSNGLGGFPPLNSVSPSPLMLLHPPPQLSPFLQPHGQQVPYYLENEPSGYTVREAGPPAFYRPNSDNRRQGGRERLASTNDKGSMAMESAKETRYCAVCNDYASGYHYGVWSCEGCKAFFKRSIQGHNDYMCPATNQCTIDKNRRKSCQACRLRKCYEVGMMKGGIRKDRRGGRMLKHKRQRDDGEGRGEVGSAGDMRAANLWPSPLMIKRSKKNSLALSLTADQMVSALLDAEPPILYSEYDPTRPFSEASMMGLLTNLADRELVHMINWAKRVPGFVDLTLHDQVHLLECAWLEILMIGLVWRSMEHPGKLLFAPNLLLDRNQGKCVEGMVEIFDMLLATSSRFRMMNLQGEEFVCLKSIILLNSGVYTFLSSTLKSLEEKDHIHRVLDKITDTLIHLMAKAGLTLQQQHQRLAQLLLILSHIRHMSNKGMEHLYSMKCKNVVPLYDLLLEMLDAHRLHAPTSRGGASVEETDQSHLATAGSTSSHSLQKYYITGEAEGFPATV
Androgen receptor (Homo sapiens), sequence (P10275 whole entry, looked up): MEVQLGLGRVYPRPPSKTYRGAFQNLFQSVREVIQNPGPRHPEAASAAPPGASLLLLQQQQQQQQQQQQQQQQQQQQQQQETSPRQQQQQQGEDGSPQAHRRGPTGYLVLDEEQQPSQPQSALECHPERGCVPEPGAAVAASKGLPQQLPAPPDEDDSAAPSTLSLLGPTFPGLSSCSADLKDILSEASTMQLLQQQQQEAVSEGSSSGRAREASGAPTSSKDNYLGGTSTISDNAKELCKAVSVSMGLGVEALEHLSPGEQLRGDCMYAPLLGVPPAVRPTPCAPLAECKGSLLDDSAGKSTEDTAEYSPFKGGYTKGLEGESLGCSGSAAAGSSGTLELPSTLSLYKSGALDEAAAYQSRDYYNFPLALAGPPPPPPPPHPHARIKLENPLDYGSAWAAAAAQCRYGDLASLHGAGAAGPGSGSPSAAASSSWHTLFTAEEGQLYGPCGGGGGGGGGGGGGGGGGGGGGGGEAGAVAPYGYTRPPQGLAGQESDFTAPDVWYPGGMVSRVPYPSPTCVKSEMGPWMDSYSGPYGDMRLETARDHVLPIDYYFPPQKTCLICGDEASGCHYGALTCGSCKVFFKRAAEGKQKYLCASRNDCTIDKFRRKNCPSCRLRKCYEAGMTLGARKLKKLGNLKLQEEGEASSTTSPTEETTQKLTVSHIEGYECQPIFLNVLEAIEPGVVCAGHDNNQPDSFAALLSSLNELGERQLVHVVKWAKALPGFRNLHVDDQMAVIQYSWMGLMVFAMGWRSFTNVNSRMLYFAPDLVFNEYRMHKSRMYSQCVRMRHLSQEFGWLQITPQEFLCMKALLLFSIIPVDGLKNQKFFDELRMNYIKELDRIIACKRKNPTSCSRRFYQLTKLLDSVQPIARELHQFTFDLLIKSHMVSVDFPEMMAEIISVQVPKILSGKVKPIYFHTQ

Regarding `C[C@H](CN1CCOCC1)C(C(=O)N1CCCC1)(c1ccccc1)c1ccccc1`, the compound was classed as inactive in test [1], in [3], in [8], in test [10] and in test [13]. Also, the Potency result in test [2], in test [4], in test [5], in test [6], in test [7] and in test [9] was “inactive” throughout. In addition, the Potency entry in test [11] and in test [12] was “inactive” each time.
`CCCOC(=O)Cc1ccc(OCC(=O)N(CC)CC)c(OC)c1`: the result in test [1], in [8], in test [10] and in test [13] was inactive. In addition, the Potency result in [2], in test [14], in test [4], in test [5], in test [15] and in test [6] was “inactive” throughout. Also, the Potency entry in [7], in test [9], in test [11], in test [12], in test [16] and in test [17] was “inactive” throughout. Besides, the Potency entry in test [18] was “inactive”.
Consider `CCN(CCO)CCn1c(Cc2ccccc2)nc2c1c(=O)n(C)c(=O)n2C`, for which the outcome in [1], in test [8], in [10] and in test [13] was inactive. For the same compound, the Potency result in [2], in test [14], in test [4], in test [5], in test [15] and in test [6] was “inactive” each time. Also, the Potency entry in test [7], in test [9], in [11], in test [19], in test [16] and in test [17] was “inactive” in each case. For the same compound, the Potency entry in test [18] was “inactive”. In addition, the PLD induction in test [12] was -2.9% [at 7.66 µM].
`C=C(Cl)CSC(=S)N(CC)CC`: the compound was classed as inactive in test [1], in test [3], in test [8] and in test [13]. The Potency entry in test [2], in [4], in test [5], in test [15], in test [6] and in test [7] was “inactive” each time. For the same compound, the Potency entry in [9], in test [11], in test [16], in test [17] and in [18] was “inactive” throughout.
As for `Clc1cc2c(cc1Cl)Oc1cc(Cl)c(Cl)cc1O2`, the activity change, negative = cytotoxicity in [1] was -12.5% [at 0.29 µM]; in test [8] it was 7.93% [at 0.29 µM]; in test [10], -0.812% [at 0.349 µM]; in test [13], 6.76% [at 0.349 µM]. For the same compound, the cytotoxicity increase in test [2] was -34% [at 0.29 µM]; in test [4], -18.7% [at 0.29 µM]; in test [9] it was -6.05% [at 0.29 µM]. Moreover, the cytotoxicity in [3] is -1.33% [at 0.29 µM]. In addition, the activity change, negative = cytotoxic in test [5] was 2.3% [at 0.29 µM]. The activity change in test [7] was -25.8% [at 0.29 µM, active compounds read high]. In addition, the viability change, negative = cytotoxic was -3.69% [at 0.349 µM] in test [11], -1.46% [at 0.349 µM] in test [17] and 1.51% [at 0.349 µM] in [18]. The activity, negative = inhibition in test [20] is 16.7% [at 0.349 µM]. The activity change, negative = inhibition in [16] was 0.908% [at 0.349 µM].
Turning to `O=C(Cl)C(Cl)Cl`, the outcome in test [1], in test [8] and in test [10] was inactive. In addition, the Potency result in [2], in test [14], in test [4], in test [5], in [15] and in test [6] was “inactive” throughout. Also, the Potency result in [7], in test [9], in test [11], in test [19], in test [17] and in [18] was “inactive” each time.
In the case of `CC[C@@H](CO)NC(=O)[C@@H]1C=C2c3cccc4c3c(cn4C)C[C@H]2N(C)C1`, the compound was called inactive in test [1], in test [3], in [8] and in [10]. For the same compound, the Potency entry in test [2], in test [4], in [5], in [15], in test [6] and in test [7] was “inactive” throughout. Moreover, the Potency entry in [9], in test [11], in [19], in [12], in test [16] and in test [17] was “inactive” each time. Moreover, the Potency result in [18] was “inactive”.
In the case of `CCOC1Oc2ccc(OS(C)(=O)=O)cc2C1(C)C` (stereo unspecified), the call in test [1], in [3], in test [8], in test [10] and in test [13] was inactive. Besides, the Potency result in [2], in [4], in [5], in [6], in [7] and in test [9] was “inactive” throughout. For the same compound, the Potency entry in test [11], in test [16], in [17] and in [18] was “inactive” each time. For the same compound, the Potency in test [20] is 60.6 µM (active).

The values are drawn from PubChem BioAssay (Tox21).
